From PubChem BioAssay (NCI)
This is part of a sample that, as a whole, favours compounds with a hit. Of some 79,000 tested, about 15% had one in any assay. The source made the active and inactive calls. Cut-off read from the data, not from the text of the source: active = growth inhibition above about 70%; inactive = the rest.

Assays:
[1] = NCI Yeast Anticancer Drug Screen. Data for the rad50 strain (AID 155);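 note: 0% = growth of vehicle-only cultures of the same strain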; settings: S. cerevisiae rad50 strain growth inhibition, stronger effect = higher value
Procedure, shortened: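 DNA repair mutant yeast, compound exposure, growth read-out; inhibition is taken relative to vehicle.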

[2] = NCI Yeast Anticancer Drug Screen. Data for the mec2-1 strain (AID 157); settings: S. cerevisiae mec2-1 strain, stronger effect = higher value
Procedure, shortened: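 mec2-1 yeast strain, carrying an alteration in DNA damage repair or cell cycle control, was exposed to compounds; growth inhibition was measured relative to vehicle-treated controls.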

[3] = NCI Yeast Anticancer Drug Screen. Data for the sgs1 mgt1 strain (AID 161);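 note: 0% = growth of cultures given vehicle only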; settings: S. cerevisiae sgs1 mgt1 strain, stronger effect = higher value
Procedure, shortened: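 Yeast cells carrying a defined DNA-repair defect were exposed to test compounds. Growth inhibition was measured relative to vehicle-treated controls.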

[4] = NCI Yeast Anticancer Drug Screen. Data for the cln2 rad14 strain (AID 165);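 note: 0% = growth equal to vehicle treated cultures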; settings: S. cerevisiae cln2 rad14 strain, stronger effect = higher value
Procedure, shortened: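 Yeast carrying cln2 and rad14 alterations (cell cycle control and DNA damage repair) were exposed to compounds. Growth inhibition was measured against vehicle-treated controls.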

[5] = NCI Yeast Anticancer Drug Screen. Data for the bub3 strain (AID 167); settings: S. cerevisiae bub3 mutant strain, stronger effect = higher value
Procedure, shortened: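 In this screen, a yeast mutant lacking normal mitotic checkpoint function is challenged with compound. Relative growth versus vehicle gives the inhibition value.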

[6] = NCI Yeast Anticancer Drug Screen. Data for the mlh1 rad18 strain (AID 175); settings: S. cerevisiae mlh1 rad18 strain growth inhibition, stronger effect = higher value
Procedure, shortened: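 Growth inhibition of the yeast strain was measured after compound exposure and expressed relative to vehicle-treated controls. The strain carries defined defects in DNA damage repair.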

[7] = at 5.0 µM (retest, dose inferred, filed as 0.5)
[8] = at 50.0 µM (retest, dose inferred, filed as 5.0)

Measured: growth inhibition

N=C(N)c1ccc(OCCCCOc2ccc(N)cc2Cl)cc1
inactive: [1]; [7] -36% | [1]; at 50.0 µM 54.5% | [2]; [7] -2% | [2]; at 50.0 µM 7.85% | [3]; [7] 3% | [3]; at 50.0 µM 44.4% | [4]; [7] -2% | [4]; [8] 38% | [4]; at 50.0 µM -16.9% | [5]; [7] 0% | [5]; at 50.0 µM 0.65% | [6]; [7] 17% | [6]; at 50.0 µM 58.6%
active: [1]; [8] 89% | [2]; [8] 79% | [3]; [8] 98% | [5]; [8] 97% | [6]; [8] 98%

Cc1cc(C2C(O)C(c3cc(C)on3)C2(C)O)no1 (stereo not given)
active: [1]; at 50.0 µM 72.2%
inactive: [1]; [7] 0% | [1]; [8] 0% | [2]; [7] -12% | [2]; [8] 13% | [2]; at 50.0 µM 38.5% | [3]; [7] 3% | [3]; [8] 5% | [3]; at 50.0 µM 62.6% | [4]; [7] -2% | [4]; [8] -7% | [4]; at 50.0 µM -24.1% | [5]; [7] 2% | [5]; [8] -1% | [5]; at 50.0 µM 8.1% | [6]; [7] 16% | [6]; [8] 17% | [6]; at 50.0 µM 50.2%

C1CCC(CC[N+]23CC[N+](CCC4CCCC4)(CC2)C3)C1
active: [3]; [8] 72%
inactive: [1]; [7] 1% | [1]; [8] 33% | [1]; at 50.0 µM 62.3% | [2]; [7] -8% | [2]; [8] 34% | [2]; at 50.0 µM -14.4% | [3]; [7] 12% | [3]; at 50.0 µM 45.3% | [4]; [7] 2% | [4]; [8] 15% | [4]; at 50.0 µM -8.6% | [5]; [7] 2% | [5]; [8] 25% | [5]; at 50.0 µM 11.6% | [6]; [7] 24% | [6]; [8] 59% | [6]; at 50.0 µM 40%

CCCCCCCCCCCCNC(=O)OCC(C)O (stereo not given) (tested in a mixture with another compound)
active: [1]; [7] 95% | [1]; [8] 97% | [1]; at 50.0 µM 98.2% | [2]; [7] 76% | [2]; [8] 93% | [2]; at 50.0 µM 96.6% | [3]; [7] 96% | [3]; [8] 98% | [3]; at 50.0 µM 98.9% | [4]; [7] 81% | [4]; [8] 88% | [4]; at 50.0 µM 97.9% | [5]; [7] 84% | [5]; [8] 74% | [5]; at 50.0 µM 99.4% | [6]; [7] 93% | [6]; [8] 91% | [6]; at 50.0 µM 98.5%

O=c1[nH]c(=O)c2cc([N+](=O)[O-])cc([N+](=O)[O-])c2[nH]1
inactive: [1]; [7] 9% | [1]; at 50.0 µM 50.6% | [2]; [7] 6% | [2]; [8] 57% | [3]; [7] 12% | [3]; at 50.0 µM 54.9% | [4]; [7] -3% | [4]; [8] 63% | [4]; at 50.0 µM 25.7% | [5]; [7] 8% | [6]; [7] 5% | [6]; [8] 38%
active: [1]; [8] 75% | [2]; at 50.0 µM 73.7% | [3]; [8] 78% | [5]; [8] 70% | [5]; at 50.0 µM 78.3% | [6]; at 50.0 µM 75%
